# Source: PubChem
# GalR3 antag: antagonists of human GalR3; O60755; HEK293 GalR3-CNG cAMP membrane potential fluorescence; galR3 body fused to GalR1 C-terminus; inhibition, % at 3 µM; 360,000 tested, 0.44% active;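 active = inhibition above the screen-wide average plus 3 SD, cut at about 13% in these data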;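 note: forskolin and galanin both at EC90 stimulate the cells; cAMP rise reported by CNG channel membrane potential dye signal; 0% = forskolin plus galanin with DMSO and 100% = forskolin alone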
# Target sequence (O60755 1-299 limits assumed): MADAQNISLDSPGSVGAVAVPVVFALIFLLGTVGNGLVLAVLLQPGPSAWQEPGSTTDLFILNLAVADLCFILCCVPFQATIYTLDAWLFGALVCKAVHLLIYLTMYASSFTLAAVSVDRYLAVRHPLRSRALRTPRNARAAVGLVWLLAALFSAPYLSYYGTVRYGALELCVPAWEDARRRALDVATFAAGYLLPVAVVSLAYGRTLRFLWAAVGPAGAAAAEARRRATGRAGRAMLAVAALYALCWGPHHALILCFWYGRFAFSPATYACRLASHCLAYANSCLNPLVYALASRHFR
# SMARCA2 activ: activators of SMARCA2 function; MG213 cells, MMTV-luciferase reporter, dexamethasone, overnight; activation, % at 9.1 µM; 370,000 tested, 1% active; in the data active = activation above about 7.8%;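 note: 0% = vehicle wells and 100% = reference activator wells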
# Gli-Sufu antag: blocks Gli-Sufu signaling in a luciferase reporter | Sufu-KO-LIGHT fibroblasts, Gli luciferase reporter luminescence | inhibition, % at 5 µM | 340,000 tested, 0.74% active;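 active = inhibition above about 55%, limit read from the data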;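 note: 0% = DMSO-treated cells and 100% = wells with medium but no cells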
# Cardio protect: protects H9c2 cardiomyocytes from peroxide injury | H2O2 injury protection, ATPLite, 2 h | 360,000 tested, 0.63% active | protection from H2O2 cell death, % at 20 µM;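 active = compounds giving at least 50% protection of heart cells from peroxide-induced death in the single-dose screen, raw or plate-pattern-corrected value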;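 note: 0% = DMSO wells with peroxide and 100% = DMSO wells without peroxide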
# NR2F2 inh: NR2F2 (human) inhibition, primary screen. HEK293T NGFI-A luciferase reporter, luminescence. inhibition, % at 8.6 µM. 370,000 tested, 0.7% active. AID 686940;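 active = inhibition above a per-plate cutoff, mean inhibition of test wells between control levels plus 3 SD, cut at about 38% in these data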;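 note: cells cotransfected with COUP-TFII expression vector driving the NGFI-A reporter; 0% = median of COUP-TF2 test wells and 100% = reporter-only cells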
# Target sequence (P24468 whole entry, looked up): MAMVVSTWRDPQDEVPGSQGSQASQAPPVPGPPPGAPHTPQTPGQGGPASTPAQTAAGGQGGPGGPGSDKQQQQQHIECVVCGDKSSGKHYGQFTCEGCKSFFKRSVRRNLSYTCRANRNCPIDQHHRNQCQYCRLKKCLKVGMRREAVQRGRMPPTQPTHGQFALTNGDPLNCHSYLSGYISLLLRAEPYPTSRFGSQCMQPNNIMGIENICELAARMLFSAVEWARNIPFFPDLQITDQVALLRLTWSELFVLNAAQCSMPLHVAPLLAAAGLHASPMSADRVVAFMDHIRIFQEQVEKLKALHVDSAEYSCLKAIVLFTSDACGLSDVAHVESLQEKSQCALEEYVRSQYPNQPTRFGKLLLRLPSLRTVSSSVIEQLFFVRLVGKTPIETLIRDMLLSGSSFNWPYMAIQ
# GAA850 FXN act: activators of GAA850 frataxin (FXN) promoter; HEK293 lucGAA850 FXN promoter luciferase reporter, 24 h; percent of 10 µM SAHA response; activation, % at 6 µM; 360,000 tested, 0.56% active; AID 540364;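 active = activation above the average of all compounds screened plus 3 SD, cutoff fixed separately per campaign, cut at about 7.5% in these data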;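 note: 0% = DMSO wells and 100% = 10 µM SAHA wells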
# Gli-Sufu confirm: confirmation of Gli-SUFU pathway antagonists | shares compounds with Gli-Sufu antag | Sufu-KO-LIGHT cells, Gli luciferase reporter, luminescence | inhibition, % at 5 µM | 2,500 tested, 40% active | AID 602428;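 active = mean inhibition at 5 µM reaching about 45%, limit read from the data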;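 note: plate controls were DMSO-treated cells for no effect and wells lacking cells for full effect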
# SufuKO cytotox: cytotoxicity counter-screen for Gli-SUFU antagonists. shares compounds with Gli-Sufu antag. Sufu-KO-LIGHT cells cytotoxicity, ATP luminescence. AID 651994. 2,500 tested, 32% active. cytotoxicity, % at 5 µM;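 active = mean cytotoxicity at 5 µM above about 25%, limit read from the data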;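 note: cells exposed to compound overnight for roughly 16 to 18 hours; plate controls were DMSO wells with cells for no effect and medium without cells for full effect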
# Wnt3a counter: counter-screen for Gli-SUFU antagonists: Wnt3a reporter inhibition | shares compounds with Gli-Sufu antag | Wnt-LIGHT cells, Wnt3a-driven luciferase reporter, luminescence | inhibition, % at 6.25 µM | 2,500 tested, 20% active | AID 651995;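 active = mean inhibition above about 25%, limit read from the data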
# Starred values were filed as active, the others as inactive; . = not tested or not shown. This is a sample that favours compounds with a hit; in the whole collection about 3.4% have one here.
SMILES,GalR3 antag,SMARCA2 activ,Gli-Sufu antag,Cardio protect,NR2F2 inh,GAA850 FXN act,Gli-Sufu confirm,SufuKO cytotox,Wnt3a counter
CC1CCN(Cc2ccc(-c3nnn(CC(=O)Nc4ccccc4Cl)n3)cc2)CC1,-9.4,-1.7,58.2*,-25.1,12.9,1.5,73.1*,32.6*,6.1
Cc1ccc(S(=O)(=O)N(CC(=O)NCCSc2ccccn2)c2cc(C)cc(C)c2)cc1,-1.7,0.2,51.0,-1.1,19.8,0.3,24.8,6.2,-8.1
Oc1ccccc1N1CCN(C(=S)Nc2ccc(SC(F)F)cc2)CC1,-11.6,-4.8,75.5*,-9.4,8.5,2.3,22.9,19.7,-8.8
O=C(O)c1ccc(NC(CSCc2ccc(F)cc2)C(=O)O)c([N+](=O)[O-])c1 (centres undefined),-3.8,-1.7,-15.2,-1.5,-13.1,3.1,.,.,.
CCCCCOc1ccc(NC(=O)CSc2cccc3cccnc23)cc1,-3.8,3.2,1.0,-10.6,18.9,-2.0,.,.,.
Cc1nc2ccc(NS(=O)(=O)c3ccc(F)c(C)c3)cc2[nH]1,-13.0,-3.1,61.5*,-19.1,31.6,-1.4,49.3*,21.4,27.4*
O=c1ccc(-c2ccc(S(=O)(=O)NCC3CCN(Cc4cccc(F)c4)CC3)s2)n[nH]1,-1.6,1.1,59.2*,-0.4,-11.4,-0.2,12.5,21.9,-4.8
CC(=O)c1ccc(NC(=O)Nc2ccc(NS(=O)(=O)c3ccc(C)cc3)cc2)cc1,-2.6,-1.7,75.2*,-19.9,-2.2,6.5,21.7,5.9,25.0*
CCc1ccccc1-c1cc(C(C)=O)c2n(c1=O)CCC2,.,-1.6,.,.,1.1,.,.,.,.
CCN(Cc1ccncc1)C(=O)c1cc(COc2ccc(F)cc2F)on1,4.7,1.7,50.8,-5.7,10.7,2.4,31.7,-8.0,-22.5
CN(C)[C@@H]1CCN(c2cccc3c2S(=O)(=O)N2CC[C@@H](C2)O3)C1,.,-0.9,.,.,-16.2,.,.,.,.
O=c1[nH]nc(Cc2ncc(C(F)(F)F)cc2Cl)c2ccccc12,-6.2,-1.6,-14.9,11.4,-12.2,0.9,.,.,.
CS(=O)(=O)N[C@@H]1C[C@@H]2O[C@H](CO)CC[C@@H]2O[C@@H]1CCc1ccc(/C=C/c2ccccc2)cc1,.,-3.4,.,.,31.4,.,.,.,.
O=C(NCCc1ccccc1)C1CCN(C(=O)c2ccc(F)cc2)CC1,-7.9,0.2,1.3,8.4,-0.1,1.1,.,.,.
COc1ccccc1C(=O)NCC(=O)N1CC=C(c2ccccc2)CC1,-6.4,-2.3,6.9,-5.8,-16.3,-0.9,.,.,.
COc1cccc2[nH]c3c(N4CCC(C(N)=O)CC4)ncnc3c12,0.5,2.2,9.3,8.9,-12.2,1.7,.,.,.
O=C(Nc1nc(-c2ccncc2)cs1)c1ccco1,-4.0,-0.8,5.0,22.7,-3.7,2.2,.,.,.
COC(=O)COc1ccc2oc(=O)cc(-c3cc4cccc(OC)c4o3)c2c1,0.3,-0.9,7.8,6.5,-18.1,-1.2,.,.,.
COc1cccc(-c2cc(C(F)(F)F)n3nc(N)nc3n2)c1,0.3,0.5,77.5*,-9.8,-8.1,4.0,28.9,12.3,-14.7
COc1ccc2ccccc2c1/C=N/N1C(=O)CSC1=S,-3.2,-2.5,8.2,-1.4,-6.7,0.0,.,.,.
COc1ccc([N+](=O)[O-])cc1N(CC(O)CN1C(=O)NC(C)(C)C1=O)S(=O)(=O)c1ccc(C)cc1 (centres undefined),-1.7,-2.2,.,-3.5,6.9,-0.7,.,.,.
CCOC(=O)C1(CCOc2ccccc2)CCN(Cc2cccc(F)c2)CC1,-3.9,-5.2,59.7*,-7.3,14.0,-0.6,27.0,25.8*,-30.8
COc1ccc(CNC(=O)CCCn2ccc3cc(S(=O)(=O)N4CCCC4)ccc32)cc1,0.8,-1.8,59.3*,2.3,10.0,-2.9,7.7,26.6*,-96.9
Cc1cccnc1NC(=O)c1ccc([N+](=O)[O-])o1,1.2,-1.3,-0.3,7.5,-5.5,1.5,.,.,.
O=C(COC(=O)COc1cccc(C(F)(F)F)c1)NC1CCCC1,-1.9,5.7,-3.6,1.5,-18.7,-0.8,.,.,.
SMILES,GalR3 antag,SMARCA2 activ,Gli-Sufu antag,Cardio protect,NR2F2 inh,GAA850 FXN act,Gli-Sufu confirm,SufuKO cytotox,Wnt3a counter
O=C(CCc1nnc2ccc(NCc3ccccc3Cl)nn12)NC1CCCCC1,-10.0,4.3,36.2,-0.4,-1.9,-0.2,.,.,.
CN(c1cccnc1)c1ccc(NC(=O)Cc2c[nH]c3ccccc23)cc1-c1ccc(F)c(F)c1,-7.1,-3.3,.,.,-2.4,.,.,.,.
O=C(c1ccc([N+](=O)[O-])cc1)N(Cc1ccc(Cl)cc1)N1C(=O)CCCC1=O,-6.8,-1.0,78.2*,-1.3,-1.6,0.3,89.5*,71.4*,10.4
CN(C1CCCCC1)S(=O)(=O)c1ccc(NC(=S)NC(=O)c2cccs2)cc1,-6.0,-2.7,63.0*,-10.7,12.3,1.7,19.3,7.9,1.2
COc1ccc(OCCSc2nc(N)cc(=O)[nH]2)cc1,1.3,-1.1,-14.0,4.0,5.6,4.2,.,.,.
CCCNC(=O)c1c(N)n(-c2ccc3c(c2)OCO3)c2nc3ccccc3nc12,-4.1,1.3,12.1,-7.2,-6.4,-1.0,.,.,.
COc1cc(NC(=O)c2cc3ccccc3cc2OC)ccc1NC(=O)c1cccs1,-3.2,-0.4,56.8*,63.3*,-17.1,-5.9,34.5,15.6,-71.4
CC(C)COC(=O)/C(C#N)=C/c1c[nH]c2ccccc12,1.4,1.7,2.1,-8.8,-49.5,7.0,.,.,.
O=C(C[C@@H]1C/C=C\C[C@H](NC(=O)OCC2c3ccccc3-c3ccccc32)C(=O)OC[C@H]2CCCN2C1=O)N[C@H](CO)Cc1ccccc1,-4.7,-2.6,67.7*,-10.6,3.0,-2.0,65.0*,24.0,-18.9
COc1ccc(/C=C/c2nc(-c3ccccc3O)n(-c3ccccc3)n2)cc1,-3.3,-1.3,-0.5,3.0,-5.2,4.7,.,.,.
CCc1[nH]c(=O)c(C#N)c2c1CCCC2,-1.5,0.7,51.4,-2.2,-5.2,4.4,17.3,4.5,3.4
CN(Cc1ccc(OC(F)F)cc1)C(=O)c1ccc2c(=O)n3c(nc2c1)CCC3,-5.7,-1.8,31.2,10.1,5.0,-0.5,.,.,.
CS(=O)(=O)N1CCCC(C(=O)N2CCc3ccccc3C2)C1 (centres undefined),-1.8,-0.9,54.6,5.0,0.0,2.4,19.9,11.8,-29.1
